HT1080 IDH1KD tx = qHTS for induction of synthetic lethality in tumor cells producing 2HG: qHTS for the HT-1080-IDH1KD cell line; HT-1080 IDH1 knockdown viability, ATP luminescence, 48 h; Potency, µM (top dose mostly 46.1 µM), hits mostly cytotoxic; 360,000 tested, 2% active; AID 686971, 2013
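After a 2 h attachment period, IDH1KD HT-1080 cells took pin-transferred compound for 48 h at 37 °C; ATP-based luminescence after 10 min room-temperature reagent incubation reported viability.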
HT1080-NT tox = qHTS for induction of synthetic lethality in tumor cells producing 2HG: qHTS for the HT-1080-NT fibrosarcoma cell line; 360,000 tested, 1.6% active; HT-1080-NT fibrosarcoma viability, CellTiter-Glo ATP luminescence, 48 h; Potency, µM (titrated, usually from 46.1 µM), most hits filed as cytotoxic; AID 686970, 2013;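 note: NT is the 2HG producing partner of a matched IDH1 knockdown line; nearly all actives have a fitted effect of over 55% in size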
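Luminescent CellTiter-Glo readout after 48 hours of compound exposure at 37 degrees C defined viability of HT-1080-NT cells. Activity was normalized to DMSO wells and cell-free media wells; concentration-response curves were fitted and assigned curve classes.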
KB-3-1 cytotox = qHTS assay for MDR1-selective chemotherapeutics: Primary screen using the parental adenocarcinoma cell KB-3-1; KB-3-1 viability, CellTiter-Glo ATP luminescence, 72 h; Potency, µM (top dose mostly 46.1 µM), usual class: cytotoxic; 400,000 tested, 1.4% active; AID 1347075, 2019; note: nearly all actives have a fitted effect of over 60% in size
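Luminescent ATP read-out (CellTiter-Glo) measures survival of drug-naive KB-3-1 cells after 72 h compound exposure at 37 °C. Titration series was screened from lowest to highest concentration, with DMSO vehicle plates as background controls.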
KB-V1 cytotox = qHTS assay for MDR1-selective chemotherapeutics: Primary screen using the drug-selected MDR subline cells KB-V1. Potency, µM (doses to about 46.1 µM), usual class: cytotoxic. KB-V1 MDR cells viability, CellTiter-Glo, 72 h. 400,000 tested, 3.4% active; note: nearly all actives have a fitted effect of over 60% in size
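Cytotoxicity via CellTiter-Glo luminescence after 72 h compound exposure at 37 degrees C. Cells: drug-selected KB-V1 line, DMEM phenol-red free plus 10% FBS. Compounds tested at multiple concentrations; normalized data fitted to concentration-effect curves.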
DT40 TDP1 CPT = qHTS for Inhibitors of human tyrosyl-DNA phosphodiesterase 1 (TDP1): qHTS in cells in presence of CPT; chicken DT40 Tdp1-/-;hTDP1 cells + 20 nM CPT, ATP luminescence, 48 h; Potency, µM (titrated, usually from 46.2 µM), hits mostly inhibitors; 420,000 tested, 12% active; AID 686979, 2013; note: nearly all actives have a fitted effect of over 55% in size
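Chicken DT40 Tdp1-/- cells stably complemented with human TDP1 were seeded at 400 cells/well in medium containing 20 nM camptothecin, exposed to pin-transferred compounds, and grown at 37 °C for at least 48 hr. Viability was read as ATP luminescence.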
DT40 TDP1 no CPT = qHTS for Inhibitors of human tyrosyl-DNA phosphodiesterase 1 (TDP1): qHTS in cells in absence of CPT | DT40 Tdp1-/- hTDP1 cells, no CPT, ATP luminescence, 48 h | Potency, µM (series often up to 46.2 µM), hits mostly inhibitors | 420,000 tested, 15% active | AID 686978, 2013; note: nearly all actives have a fitted effect of over 55% in size
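Compound effects on proliferation are scored in DT40 Tdp1-/-;hTDP1 cells in the absence of CPT. ATP levels (CellTiter-Glo luminescence) are recorded after a ≥48 hr, 37 °C incubation.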
Large screens that a line does not name were inactive. A selection: hits, their analogues and other compounds. The true share with any hit is near 19%. Calls come from the whole dose curve; as a rule, active = well fitted curve in the direction sought with a large enough effect; inconclusive = small, poorly fitted or top-dose-only effect, or another doubt; inactive = no such curve, though single readings can be large; an effect the other way counts as inactive or inconclusive.

COc1cccc(CNc2cc(CSc3ccc(Cl)cc3)nc(C)n2)c1	HT1080-NT tox inconclusive, KB-3-1 cytotox inconclusive, DT40 TDP1 CPT inconclusive, DT40 TDP1 no CPT inconclusive
c1ccc2[nH]ccc2c1	none (no result: HT1080 IDH1KD tx, HT1080-NT tox, KB-3-1 cytotox, KB-V1 cytotox)
COc1ccc(/C=N/n2c(COc3ccccc3)n[nH]c2=S)cc1OC	none
Cc1ccc(C)c(S(=O)(=O)c2cn(C)c3cc(F)c(F)cc3c2=O)c1	none (no result: HT1080 IDH1KD tx, HT1080-NT tox)
Cc1csc(N(C(=O)c2cccc(S(=O)(=O)N3CCCC3)c2)c2ccccc2)n1	KB-V1 cytotox inconclusive, DT40 TDP1 CPT 21µM, DT40 TDP1 no CPT 18µM
CC(C)(C)c1ccc(NNC(=O)C2CCC2)cc1	DT40 TDP1 no CPT inconclusive
CCn1cc(C(=O)NCCCN2CCCC2)c(=O)c2cc(S(=O)(=O)N3CCc4ccccc4C3)ccc21	DT40 TDP1 CPT inconclusive, DT40 TDP1 no CPT inconclusive
O=C(CCC(=O)c1cccs1)NNC(=O)c1ccccc1Cl	KB-V1 cytotox inconclusive
CC(C)CC(NC(N)=O)C(=O)OCC(=O)Nc1ccc(OC(F)F)cc1 (stereo not drawn)	DT40 TDP1 CPT 23.1µM, DT40 TDP1 no CPT inconclusive
COc1ccc(-c2sc3cc4c(cc3c2C#Cc2ccc(N)cc2)OCO4)cc1	HT1080 IDH1KD tx inconclusive, HT1080-NT tox inconclusive, DT40 TDP1 CPT inconclusive, DT40 TDP1 no CPT inconclusive
CCOCCCNC(=O)c1cc(Sc2ccc(F)cc2)nc2ccccc12	KB-V1 cytotox 21µM, DT40 TDP1 CPT inconclusive, DT40 TDP1 no CPT inconclusive
Cc1ccccc1OC(=O)c1cccc(S(=O)(=O)N2CCN(C)CC2)c1	none
CC(C)C1N=C2c3ccccc3N=C(SCC(=O)NCc3ccc(Cl)cc3)N2C1=O (stereo not drawn)	DT40 TDP1 CPT inconclusive, DT40 TDP1 no CPT inconclusive (no result: HT1080 IDH1KD tx, HT1080-NT tox)
O=C(c1ccccc1C(=O)N1CCN(c2ccccc2)CC1)N1CCN(c2ccccc2)CC1	DT40 TDP1 CPT inconclusive, DT40 TDP1 no CPT inconclusive
COc1ccccc1OCCSc1nc(C)c(Cc2ccccc2)c(=O)[nH]1	none
CCC(=O)Nc1cccc(C2=NOC3(C2)C[C@H](C(N)=O)N(C(=O)CC#N)C3)c1 (stereo partly drawn)	none
COc1cccc(OCC(=O)O)c1	none
Cc1cc(C(=O)Cn2nnc3ccccc3c2=O)c(C)n1Cc1cccs1	KB-3-1 cytotox inconclusive, DT40 TDP1 CPT 29µM, DT40 TDP1 no CPT 18µM
COc1ccc(-c2ccc3c(c2)S(=O)(=O)c2cccc(C(=O)N4CCN(c5ccccn5)CC4)c2C3=O)cc1OC	KB-V1 cytotox inconclusive, DT40 TDP1 CPT 18µM, DT40 TDP1 no CPT 15µM
COc1ccccc1-c1nc2ccccc2n(CC(C)C)c1=O	KB-V1 cytotox inconclusive, DT40 TDP1 CPT inconclusive, DT40 TDP1 no CPT inconclusive
CCc1ccc(NC(=S)N2CCN(S(=O)(=O)c3ccccc3)CC2)cc1	none
Cc1ccc(NCCC(=O)c2cccs2)cc1	DT40 TDP1 CPT 2.9µM, DT40 TDP1 no CPT 5.2µM
CC1(NC(=O)CC(c2ccccc2)(c2ccccc2)c2ccccc2)CCN(CCCc2ccccc2)C1=O (stereo not drawn)	HT1080 IDH1KD tx inconclusive, HT1080-NT tox inconclusive, DT40 TDP1 CPT 23µM, DT40 TDP1 no CPT 21µM
CC(C)(C)c1ccc(-c2nnc3sc(-c4ccncc4)nn23)cc1	DT40 TDP1 CPT 13µM, DT40 TDP1 no CPT inconclusive
CCCCNC(=O)C(CC)(ONc1ccccc1C(F)(F)F)c1ccccc1OC (stereo not drawn)	DT40 TDP1 CPT inconclusive, DT40 TDP1 no CPT 16.4µM
